Laboratory results from the supplement of paper PMC8728848.
The full list was thinned out, with the strongest signals kept by preference.

Key:
Test in all cases: glycan array binding signal (z-score within array); higher = stronger binding
Settings in all cases: glycan notation: IUPAC condensed, linker removed
[1] = target: Fuc(a1-2)Gal(b1-3)GalNAc(b1-4)[Neu5Ac(a2-3)]Gal(b1-4)Glc
Procedure, shortened: (§1)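 Glycan array data were curated from 3228 arrays in the Consortium for Functional Glycomics database and kept only where the protein sequence was available. Glycan names were converted to IUPAC-condensed notation, and columns mapping to the same glycan were averaged. The binding signal is a within-array Z-score, averaged across arrays of the same protein sequence at different concentrations or buffers and across linkers. Negative Z-scores can be read as non-binding.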

Fuc(a1-2)Gal(b1-3)GlcNAc = target: Fuc(a1-2)Gal(b1-3)GlcNAc
Procedure, shortened: as §1

Fuc(a1-2)Gal(b1-4)GlcNAc = target: Fuc(a1-2)Gal(b1-4)GlcNAc
Procedure, shortened: as §1

[2] = target: Fuc(a1-2)Gal(b1-4)[Fuc(a1-3)]GlcNAc(b1-3)Gal(b1-4)[Fuc(a1-3)]GlcNAc
Procedure, shortened: as §1

[3] = target: Fuc(a1-3)[Gal(b1-4)]GlcNAc(b1-2)Man(a1-3)[Fuc(a1-3)[Gal(b1-4)]GlcNAc(b1-2)Man(a1-6)]Man(b1-4)GlcNAc(b1-4)GlcNAc
Procedure, shortened: as §1

[4] = target: Gal(a1-4)Gal(b1-4)GlcNAc(b1-3)Gal(b1-4)Glc
Procedure, shortened: as §1

[5] = target: Gal(b1-4)GlcNAc(b1-3)[Gal(b1-4)GlcNAc(b1-6)]Gal(b1-4)GlcNAc
Procedure, shortened: as §1

[6] = target: Gal(b1-4)GlcNAc(b1-6)GalNAc
Procedure, shortened: as §1

Gal3S(b1-4)GlcNAc6S = target: Gal3S(b1-4)GlcNAc6S
Procedure, shortened: as §1

[7] = target: GalNAc(b1-3)Gal(a1-4)Gal(b1-4)GlcNAc
Procedure, shortened: as §1

[8] = target: GlcNAc(a1-3)Gal(b1-4)GlcNAc
Procedure, shortened: as §1

[9] = target: GlcNAc(a1-6)Gal(b1-4)GlcNAc
Procedure, shortened: as §1

Kdn(a2-6)Gal(b1-4)GlcNAc = target: Kdn(a2-6)Gal(b1-4)GlcNAc
Procedure, shortened: as §1

[10] = target: Man(a1-2)Man(a1-3)[Man(a1-2)Man(a1-6)]Man(a1-6)[Man(a1-2)Man(a1-2)Man(a1-3)]Man(b1-4)GlcNAc(b1-4)GlcNAc
Procedure, shortened: as §1

[11] = target: Man(a1-2)Man(a1-6)[Man(a1-3)]Man(a1-6)[Man(a1-2)Man(a1-2)Man(a1-3)]Man
Procedure, shortened: as §1

[12] = target: Man(a1-2)Man(a1-6)[Man(a1-3)]Man(a1-6)[Man(a1-2)Man(a1-2)Man(a1-3)]Man(b1-4)GlcNAc(b1-4)GlcNAc
Procedure, shortened: as §1

Man(a1-3)[Man(a1-6)]Man = target: Man(a1-3)[Man(a1-6)]Man
Procedure, shortened: as §1

[13] = target: Man(a1-3)[Man(a1-6)]Man(a1-6)[Man(a1-2)Man(a1-3)]Man(b1-4)GlcNAc(b1-4)GlcNAc
Procedure, shortened: as §1

[14] = target: Neu5Ac(a2-3)Gal(b1-3)[Neu5Ac(a2-3)Gal(b1-4)]GlcNAc
Procedure, shortened: as §1

[15] = target: Neu5Ac(a2-3)Gal(b1-4)GlcNAc(b1-2)Man(a1-3)[GlcNAc(b1-2)Man(b1-4)GlcNAc(b1-2)Man(a1-6)]Man(b1-4)GlcNAc(b1-4)GlcNAc
Procedure, shortened: as §1

[16] = target: Neu5Ac(a2-3)Gal(b1-4)GlcNAc(b1-3)GalNAc
Procedure, shortened: as §1

[17] = target: Neu5Ac(a2-3)Gal(b1-4)[Fuc(a1-3)]GlcNAc(b1-3)Gal
Procedure, shortened: as §1

[18] = target: Neu5Ac(a2-3)Gal(b1-4)[Fuc(a1-3)]GlcNAc(b1-6)[Neu5Ac(a2-3)Gal(b1-3)]GalNAc
Procedure, shortened: as §1

[19] = target: Neu5Ac(a2-6)Gal(b1-4)GlcNAc(b1-3)Gal(b1-3)GlcNAc
Procedure, shortened: as §1

[20] = target: Neu5Ac(a2-6)Gal(b1-4)GlcNAc(b1-3)Gal(b1-4)[Fuc(a1-3)]GlcNAc(b1-3)Gal(b1-4)[Fuc(a1-3)]GlcNAc
Procedure, shortened: as §1

Neu5Ac(a2-8)Neu5Ac = target: Neu5Ac(a2-8)Neu5Ac
Procedure, shortened: as §1

[21] = target: Neu5Ac(a2-8)Neu5Ac(a2-8)Neu5Ac
Procedure, shortened: as §1

[22] = target: Neu5Ac(b2-6)Gal(b1-4)GlcNAc
Procedure, shortened: as §1

[23] = target: Neu5Ac(a2-3)Gal(b1-4)GlcNAc(b1-3)Gal(b1-4)GlcNAc
Procedure, shortened: as §1

[24] = target: Neu5Ac(a2-3)Gal(b1-4)[Fuc(a1-3)]GlcNAc(b1-3)GalNAc
Procedure, shortened: as §1

[25] = target: Neu5Ac(a2-6)Gal(b1-4)GlcNAc(b1-2)Man(a1-3)[Man(a1-6)]Man(b1-4)GlcNAc(b1-4)GlcNAc
Procedure, shortened: as §1

[26] = target: Neu5Ac(a2-6)Gal(b1-4)GlcNAc(b1-2)Man(a1-6)[GlcNAc(b1-2)Man(a1-3)]Man(b1-4)GlcNAc(b1-4)GlcNAc
Procedure, shortened: as §1

[27] = target: Neu5Ac(a2-6)Gal(b1-4)GlcNAc(b1-3)Gal(b1-4)GlcNAc(b1-3)Gal(b1-4)GlcNAc
Procedure, shortened: as §1

[28] = target: Neu5Ac(a2-6)Gal(b1-4)GlcNAc(b1-3)GalNAc
Procedure, shortened: as §1

Binder | glycan array binding signal (z-score) [1] | glycan array binding signal (z-score) (Fuc(a1-2)Gal(b1-3)GlcNAc) | glycan array binding signal (z-score) (Fuc(a1-2)Gal(b1-4)GlcNAc) | glycan array binding signal (z-score) [2] | glycan array binding signal (z-score) [3] | glycan array binding signal (z-score) [4] | glycan array binding signal (z-score) [5] | glycan array binding signal (z-score) [6] | glycan array binding signal (z-score) (Gal3S(b1-4)GlcNAc6S) | glycan array binding signal (z-score) [7] | glycan array binding signal (z-score) [8] | glycan array binding signal (z-score) [9] | glycan array binding signal (z-score) (Kdn(a2-6)Gal(b1-4)GlcNAc) | glycan array binding signal (z-score) [10] | glycan array binding signal (z-score) [11] | glycan array binding signal (z-score) [12] | glycan array binding signal (z-score) (Man(a1-3)[Man(a1-6)]Man) | glycan array binding signal (z-score) [13] | glycan array binding signal (z-score) [14] | glycan array binding signal (z-score) [15] | glycan array binding signal (z-score) [16] | glycan array binding signal (z-score) [17] | glycan array binding signal (z-score) [18] | glycan array binding signal (z-score) [19] | glycan array binding signal (z-score) [20] | glycan array binding signal (z-score) (Neu5Ac(a2-8)Neu5Ac) | glycan array binding signal (z-score) [21] | glycan array binding signal (z-score) [22] | glycan array binding signal (z-score) [23] | glycan array binding signal (z-score) [24] | glycan array binding signal (z-score) [25] | glycan array binding signal (z-score) [26] | glycan array binding signal (z-score) [27] | glycan array binding signal (z-score) [28]
Ficolin B (Rattus norvegicus), P57756 (protein) MVLGSAALFVLSLCVTELTLHAADTCPEVKVLDLEGSNKLTILQGCPGLPGALGPKGEAGAKGDRGESGLPGHPGKAGPTGPKGDRGEKGVRGEKGDTGPSQSCATGPRTCKELLTRGYFLTGWYTIYLPDCRPLTVLCDMDTDGGGWTVFQRRIDGTVDFFRDWTSYKQGFGSQLGEFWLGNDNIHALTTQGTNELRVDLADFDGNHDFAKYSSFQIQGEAEKYKLILGNFLGGGAGDSLTSQNNMLFSTKDQDNDQGSSNCAVRYHGAWWYSDCHTSNLNGLYLRGLHKSYANGVNWKSWKGYNYSYKVSEMKVRLI | -0.165 | -0.197 | -0.192 | -0.205 | -0.214 | -0.169 | 1.56 | -0.085 | -0.2 | -0.2 | -0.127 | 0.051 | -0.209 | -0.224 | -0.212 | -0.18 | -0.166 | -0.182 | 3.17 | 5.65 | -0.192 | 0.01 | 0.019 | 0.054 | -0.204 | 3.73 | 2.69 | 8.52 | – | – | – | – | – | –
Gal 2 (Canis lupus) (protein) MSGKFEVMNMDMKLGGTLKIKGKIAGDADGFVINLGQGSDKLNLHFNPRFHESVIVCNSRNWGQEQRDKHMCFSPGSEVKFTVTFENDGFKVKLPDGHQLTFPNRLGHSHLSYLGVQGGLKVSSFKIE | – | – | – | – | – | – | – | – | – | – | – | – | – | – | – | – | – | – | – | – | – | – | – | – | – | – | – | – | 0.01 | 1.21 | -0.076 | -0.361 | -0.293 | 0.102
